Source: PubChem (National Center for Advancing Translational Sciences (NCATS))
Giardia FBPA inh = blocks Giardia fructose-bisphosphate aldolase activity; actives 0.71% (n = 290,000); Potency, µM (doses to about 59.6 µM), without a hit: top-dose activity, negative = inhibition, most hits filed as inhibitors; purified Giardia FBPA; A8B2U2; note: nearly all actives have a fitted effect of over 55% in size
Target sequence (A8B2U2 whole entry, looked up): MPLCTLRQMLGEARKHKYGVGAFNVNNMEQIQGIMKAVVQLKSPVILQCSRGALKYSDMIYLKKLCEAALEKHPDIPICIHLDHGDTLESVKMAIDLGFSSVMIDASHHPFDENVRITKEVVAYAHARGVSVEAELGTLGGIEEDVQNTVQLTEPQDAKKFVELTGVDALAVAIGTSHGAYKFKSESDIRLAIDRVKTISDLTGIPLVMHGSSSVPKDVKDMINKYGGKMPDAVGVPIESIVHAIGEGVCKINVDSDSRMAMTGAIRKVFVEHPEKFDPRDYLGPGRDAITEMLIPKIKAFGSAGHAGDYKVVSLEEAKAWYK
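40 nM FBPA preincubated 10 min at RT with compound (up to 57.5 uM final), then substrate plus GAPDH/TPI/NAD/arsenate coupling and diaphorase/resazurin added. Fluorescence read after 20 min at RT, 525/598 nm.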
AmpC detergent = AmpC beta-lactamase inhibition with detergent present; AmpC hydrolysis of nitrocefin, absorbance 480 nm, 0.01% Triton; Potency, µM (highest dose often 114 µM), without a hit: top-dose activity change, negative = inhibition, usual class: inhibitors; actives 0.041% (n = 370,000); P00811;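 note: 0% = no-compound wells and -100% = no-enzyme wells; nearly all actives have a fitted effect of over 25% in size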
Target sequence (P00811 whole entry, looked up): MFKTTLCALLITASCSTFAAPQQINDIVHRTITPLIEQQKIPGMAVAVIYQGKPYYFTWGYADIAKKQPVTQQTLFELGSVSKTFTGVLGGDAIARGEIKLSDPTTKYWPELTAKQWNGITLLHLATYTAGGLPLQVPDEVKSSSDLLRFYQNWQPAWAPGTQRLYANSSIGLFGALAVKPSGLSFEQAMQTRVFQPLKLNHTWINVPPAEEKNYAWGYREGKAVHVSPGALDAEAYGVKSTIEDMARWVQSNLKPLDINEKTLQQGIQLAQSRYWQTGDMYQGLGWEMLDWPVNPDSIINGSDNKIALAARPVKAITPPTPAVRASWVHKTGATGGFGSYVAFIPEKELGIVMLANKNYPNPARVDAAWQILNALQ
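AmpC (5.3 nM in the dispensed reagent) in 20 mM phosphate pH 7.0 with 0.01% (detergent screen) or 0.0001% Triton X-100 was preincubated with compounds for 15 min at room temperature. Nitrocefin was then added from an 800 uM solution, and hydrolysis was followed at 480 nm.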
AmpC inh no detg = inhibitors of E. coli AmpC beta-lactamase without detergent; Potency, µM (top dose mostly 57.1 µM), without a hit: at the top dose activity change, negative = inhibition, usual class: inhibitors; actives 0.52% (n = 330,000); AmpC nitrocefin hydrolysis, absorbance 480 nm, 0.0001% Triton; P00811;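 note: plate controls were no compound for no effect and no enzyme for full effect; nearly all actives have a fitted effect of over 20% in size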
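AmpC (5.3 nM in the dispensed reagent) in 20 mM phosphate pH 7.0 with 0.01% (detergent screen) or 0.0001% Triton X-100 was preincubated with compounds for 15 min at room temperature. Nitrocefin was then added from an 800 uM solution, and hydrolysis was followed at 480 nm.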
AMA1 RON2 block = disrupts binding of P. falciparum AMA1 to RON2 | AlphaScreen AMA1-biotinylated RON2 peptide binding | Potency, µM (series often up to 58.2 µM), without a hit: at the top dose activity change, negative = inhibition, actives largely listed as inhibitors | actives 0.2% (n = 360,000);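 note: 0% = vehicle wells and -100% = peptide control; nearly all actives have a fitted effect of over 45% in size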
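AMA1 (3D7) with his tag at 25 nM final met compounds first, then biotinylated RON2 peptide at 25 nM; detection used donor plus acceptor beads, 10 µg/mL apiece, read by AlphaScreen after 30 min at room temperature.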
Active calls of the source: *; ? = inconclusive; . = no result shown; ! = repeats disagree; [ ] = dose if it differs, or a comment. This is a sample that favours compounds with a hit; in the whole collection about 1.1% have one here. Calls come from the whole dose curve; as a rule, active = well fitted curve in the direction sought with a large enough effect; inconclusive = small, poorly fitted or top-dose-only effect, or another doubt; inactive = no such curve, though single readings can be large; an effect the other way counts as inactive or inconclusive. Unless noted, % is set by controls: 0 for no effect and ±100 for the full control effect; potency is the fitted concentration of half-maximal effect.

SMILES	Giardia FBPA inh	AmpC detergent	AmpC inh no detg	AMA1 RON2 block
CCOc1ccc(NC(=O)COC(=O)CCC(=O)c2cccs2)cc1	.	-16%	-11%	18%
CC(C)N1CCC2(CC1)N=C(c1ccc3c(c1)OCO3)CC(c1cc(Cl)ccc1O)N2 (centres undefined)	2%	-5%	18µM*	-12%
Cc1ccc(C=C2C=C(c3ccccc3)OC2=O)cc1	.	.	.	-10%
O=[N+]([O-])c1ccc(N2CCCCCC2)c2nonc12	1%	2%	-10%	12%
O=C(N/N=C/c1ccc(OCc2ccc(F)cc2)cc1)c1ccccc1	0%	2%	-22%	-15%
COc1ccc(N2CCC(CNC(=O)Nc3cccc(OC)c3)C2)cc1 (centres undefined)	?	2%	13µM*	?
CCOC(=O)C1CCN(Cc2ccccc2C(F)(F)F)CC1	-20%	-2%	-1%	-18%
CCCCS(=O)(=O)c1nc(-c2ccc(Br)cc2)cc(-c2ccccc2)c1C#N	.	12%	.	.
COc1ccc(N(CC(=O)Nc2ccc3c(c2)OCCO3)S(=O)(=O)c2cccnc2)cc1	-11%	3%	40µM*	0%
CN1CCN(CCCN2c3ccccc3Sc3ccc(Cl)cc32)CC1	?	-6%	225%	16µM*!
CC(=O)c1ccc(N2CCN(C(=O)Nc3cn(CC(C)C)c(=O)c4ccccc34)CC2)cc1	.	12%	.	.
CC(C)Oc1ccc(CNC(=O)Cn2c(=O)oc3ccccc32)cc1	4%	14%	-9%	-9%
COc1cc(OC)c(NC(=O)Nc2cc(C)on2)cc1Cl	1%	.	.	.
COc1ccc(N2CCN(c3oc(COc4ccc(Cl)cc4Cl)nc3C#N)CC2)cc1	1%	?	-19%	25µM*
Brc1cc2c(cc1CN1CCN(c3ccccc3)CC1)OCCO2	-4%	5%	-4%	7.9µM*
CN1c2ccc([N+](=O)[O-])cc2N(C)C1(C)c1ccccc1 (centres undefined)	-11%	1%	-39%	13µM*
COc1ccc(-c2noc(CSc3nnc(C)n3-c3ccc(OC)cc3)n2)cc1	.	12%	.	.
CCN(CC)c1ncnc2c1ncn2[C@H]1CN(Cc2ccccc2)C[C@@H](COC(C)=O)O1	.	.	.	0%
S=c1[nH]nc(-c2ccccn2)n1/N=C/c1ccccc1	-26%	-12%	-23%	6%
N#CCC(=O)Nc1ccc(C(=O)OC(C(=O)Nc2ccc([N+](=O)[O-])cc2Br)c2ccccc2)cc1 (centres undefined)	.	.	.	-8%
Oc1ccccc1C=NNC(=S)NC1CC2C=CC1C2 (centres undefined)	.	.	.	86%
CC1=C(C(=O)OC(C)C)C(c2cccc([N+](=O)[O-])c2)n2c(cc(=O)[nH]c2=S)N1 (centres undefined)	20%	-16%	35µM*	34%
Cc1ccc(Cl)cc1NC(=O)Nc1cccs1	-13%	0%	14µM*	-1%
O=C(Nc1nc(-c2cccs2)cs1)c1ccc(Cl)cc1	-14%	6%	28µM*	-4%
N#CCC(=O)Nc1ccc(C(=O)OCC(=O)Nc2ccc3ccccc3c2)cc1	.	4%	20µM*	18%
SMILES	Giardia FBPA inh	AmpC detergent	AmpC inh no detg	AMA1 RON2 block
NCC(O)c1cc(O)c(O)cc1F (centres undefined)	5.6µM*	?	-10%	?
CCN(CC)C(=O)c1c(-c2ccccc2)c(-c2ccccc2)nn(CC)c1=O	.	25%	.	.
COc1cccc(C(=O)NC(=S)Nc2ccccc2N2CCCC2)c1	-12%	0%	-45%	?
Cc1ccc(Cl)c(NC(=O)COC(=O)c2ccccc2C(=O)c2ccc(Cl)c([N+](=O)[O-])c2)c1Cl	-4%	1%	20µM*	0%
N=C(N)c1ccc(N=Nc2c(O)ccc3c2[nH]c2ccccc23)cc1	.	.	.	25µM*
O=C(Nc1nc(-c2ccncc2)cs1)C1c2ccccc2Oc2ccccc21	13%	-4%	-6%	-27%
COc1ccc(CN2C(=O)c3cccc4cccc(c34)C2c2nc3ccccc3[nH]2)cc1 (centres undefined)	.	.	.	7%
CCOC(=O)N1CCN(c2ncnc3c2cnn3-c2ccc(Cl)cc2)CC1	3%	-2%	6.3µM*	.
NC(N)=NCCC[C@H](NC(=O)[C@H](Cc1ccccc1)NC(=O)[C@@H]1CCCN1C(=O)[C@H](CO)NC(=O)[C@H](Cc1ccccc1)NC(=O)CNC(=O)[C@@H]1CCCN1C(=O)[C@@H]1CCCN1C(=O)[C@@H](N)CCCN=C(N)N)C(=O)O	6%	.	.	.
CN1C(=O)C(Cl)(Cl)C(=O)c2ccccc21	5µM*	?	-23%	4%
O=C(Cc1coc2cc3c(cc12)CCC3)OCc1cc(=O)n2c(n1)sc1ccccc12	3%	-1%	32µM*	-19%
COc1ccc(NC(=S)NCCN2CCC(C)CC2)cc1Cl	14µM*	3%	-16%[2.29 µM]	-20%
COC(=O)c1cc(NC(=O)C2COc3ccccc3O2)cc(C(=O)OC)c1 (centres undefined)	-3%	3%	0.22µM*	10%
O=c1cnnc(N/N=C/c2ccc3c(c2)OCO3)[nH]1	-17%	-2%	-3%	43%
CN(C)S(=O)(=O)c1cccc(NC(=O)c2ccc(S(=O)(=O)N3CCCCC3)cc2)c1	.	?	-34%	-9%
O=C(NCC1CCCN1S(=O)(=O)c1cccs1)C(=O)Nc1ccc(F)cc1 (centres undefined)	.	?	28µM*	10%
Cc1cc(C)n2c(Nc3ccc4c(c3)OCCO4)c(-c3ccccn3)nc2n1	.	.	.	8.9µM*
CN(/N=C/c1ccc([N+](=O)[O-])o1)c1ccccc1	-1%	4%	-23%	13µM*
Oc1c(Cl)cc(Cl)cc1/C=N/NC(=S)NC1CC2C=CC1C2 (centres undefined)	29%	-1%	8.9µM*	-12%
CCOC(=O)CCC(=O)N1CCNC(=O)C1	3%	6%	11µM*	-3%
CCc1ccc(NC(=O)c2cnc3scc(C)n3c2=O)cc1	1%	?	35µM*	12%
O=C(Nc1ccc(Nc2ccccc2)cc1)c1ccc(Cl)cc1	.	.	.	-15%
NC(=O)c1ccc(-n2nnnc2SCC(=O)Nc2ccccc2)cc1	-1%	5%	-27%	0%
CCOC(=O)C1CCCN(c2c(NCCN3CCCCC3C)c(=O)c2=O)C1 (centres undefined)	3%	?	3.5µM*	-2%
CC(C)N(C(=O)Nc1ccc2nccnc2c1)C(C)C	3.5µM*	-3%	-18%	6%
Cc1[nH]c2ccccc2c1C(=O)C(C)OC(=O)c1ccccc1NCCO (centres undefined)	.	?	28µM*	1%
COc1ccc(C)cc1NC(=O)C(Sc1nnc(Nc2ccccc2F)s1)c1ccccc1 (centres undefined)	0%	-8%	3.5µM*	-17%
Cc1ccc(-n2c(=O)c3oc4ccccc4c3n(Cc3cccc(F)c3)c2=O)cc1C	.	-2%	.	.
